RE007 growth inh: less growth of the S. pombe RE007 Vpr strain | S. pombe RE007 Vpr strain, BacTiter-Glo ATP luminescence, 24 h | Potency, µM (doses to about 92.2 µM), for the others: top-dose activity change, negative = less growth, usual class: inhibitors | hit rate 0.21% among 360,000; active means well fitted falling curve with a large enough effect; inconclusive means small, poorly fitted or top-dose-only effect; inactive means no such curve, though single readings can be large or run the other way; further: nearly all actives have a fitted effect of over 50% in size
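Fission yeast RE007 carrying one integrated HIV-1 vpr copy, seeded at OD 0.01 in PMG+AL medium with 23 nL pinned compound. Grown 24 h at 30 degrees; viability read by BacTiter-Glo luminescence after 5 min.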
TbPYK inhibitor: T. brucei pyruvate kinase inhibition. Q57TT1. TbPYK enzyme, Kinase-Glo Plus ATP luminescence, 45 min. Potency, µM (highest dose often 76.8 µM), for the others: at the highest dose activity, negative = inhibition, usual class: inhibitors. hit rate 0.12% among 410,000. AID 624173; further: nearly all actives have a fitted effect of over 50% in size
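Luminescent Kinase-Glo Plus end-point after 45 min room-temperature reaction of T. brucei pyruvate kinase started with 130 uM ADP (final). Buffer TEA 50 mM pH 7.2 with KCl, MgCl2, BSA, Tween-20; titration-based qHTS with fitted concentration-effect curves.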
LmPK inh: inhibitors of Leishmania mexicana pyruvate kinase | Q27686 | purified LmPK, Kinase-Glo ATP luminescence, 1 h | Potency, µM (doses to about 57.5 µM), inactives show at the top dose activity change, negative = inhibition, actives largely listed as inhibitors | hit rate 0.37% among 290,000
Target sequence (Q27686 whole entry, looked up): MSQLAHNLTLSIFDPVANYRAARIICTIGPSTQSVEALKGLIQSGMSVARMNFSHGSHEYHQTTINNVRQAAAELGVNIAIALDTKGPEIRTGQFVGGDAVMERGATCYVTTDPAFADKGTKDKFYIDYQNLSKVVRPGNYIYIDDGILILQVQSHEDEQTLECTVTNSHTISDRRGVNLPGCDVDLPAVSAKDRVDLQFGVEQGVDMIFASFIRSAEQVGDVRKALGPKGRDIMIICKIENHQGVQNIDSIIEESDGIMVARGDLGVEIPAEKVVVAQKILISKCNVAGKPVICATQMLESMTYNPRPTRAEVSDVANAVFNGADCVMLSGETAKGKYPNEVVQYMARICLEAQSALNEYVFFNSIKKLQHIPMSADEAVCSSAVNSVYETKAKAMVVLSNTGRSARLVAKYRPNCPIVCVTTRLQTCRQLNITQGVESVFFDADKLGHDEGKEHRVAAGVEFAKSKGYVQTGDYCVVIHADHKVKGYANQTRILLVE
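Purified LmPK (0.1 nM) with 0.5 mM PEP and 0.1 mM ADP in imidazole buffer pH 7.2 with MgCl2/KCl, 1 h at room temperature. ATP formed was read by luciferase luminescence and normalized to no-enzyme and uninhibited controls.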
Giardia FBPA inh-1: blocks Giardia fructose-bisphosphate aldolase activity; Potency, µM (series often up to 59.6 µM), for inactives: at the top dose activity, negative = inhibition, usual class: inhibitors; AID 2451; purified Giardia FBPA; hit rate 0.71% among 290,000; further: nearly all actives have a fitted effect of over 55% in size
Target sequence (A8B2U2 whole entry, looked up): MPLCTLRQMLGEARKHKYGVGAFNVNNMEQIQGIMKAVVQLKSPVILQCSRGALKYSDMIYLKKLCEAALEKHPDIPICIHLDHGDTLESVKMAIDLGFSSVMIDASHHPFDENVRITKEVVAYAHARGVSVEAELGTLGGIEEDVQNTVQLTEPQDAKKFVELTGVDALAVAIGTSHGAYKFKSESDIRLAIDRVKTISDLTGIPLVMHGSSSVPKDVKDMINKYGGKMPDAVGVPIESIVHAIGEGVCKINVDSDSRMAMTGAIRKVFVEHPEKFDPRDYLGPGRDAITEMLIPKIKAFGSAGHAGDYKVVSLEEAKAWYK
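40 nM FBPA preincubated 10 min at RT with compound (up to 57.5 uM final), then substrate plus GAPDH/TPI/NAD/arsenate coupling and diaphorase/resazurin added. Fluorescence read after 20 min at RT, 525/598 nm.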
Giardia growth: blocks growth of Giardia lamblia trophozoites; shares compounds with Giardia FBPA inh-1; Giardia lamblia trophozoite growth inhibition; Potency, µM (doses to about 57.5 µM), for inactives: at the top dose activity change, negative = inhibition, usual class: inhibitors; hit rate 5% among 1,500;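 further: trophozoites exposed to compound for 48 h at 37 °C; nearly all actives have a fitted effect of over 70% in size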
Mammal cell tox: toxic to mammalian cells in Giardia aldolase counter-screen | shares compounds with Giardia FBPA inh-1 | mammalian cell viability counter-screen, qHTS | Potency, µM (highest dose often 57.5 µM), without a hit: top-dose viability change, negative = toxicity, usual class: inhibitors | hit rate 4% among 1,500 | AID 2786;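 further: Chinese hamster ovary cells used as mammalian cytotoxicity surrogate; viability measured as cellular ATP by luminescence; compound exposure lasted 48 h before reading; nearly all actives have a fitted effect of over 60% in size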
Giardia FBPA inh-2: confirmation of Giardia fructose-bisphosphate aldolase inhibitors; shares compounds with Giardia FBPA inh-1; purified Giardia aldolase enzyme activity, qHTS; Potency, µM (titrated, usually from 57.5 µM), for the others: at the highest dose activity change, negative = inhibition, usual class: inhibitors; hit rate 5% among 1,500; AID 2787; further: nearly all actives have a fitted effect of over 45% in size
Rabbit FBPA inh: rabbit FBP aldolase inhibition by Giardia aldolase hits; hit rate 4% among 1,500; AID 2794; shares compounds with Giardia FBPA inh-1; Potency, µM (top dose mostly 57.5 µM), without a hit: top-dose activity, negative = inhibition, most hits filed as inhibitors; Rabbit muscle FBPA enzyme inhibition, selectivity counter-screen; further: nearly all actives have a fitted effect of over 60% in size
GAPDH counter: counter-screen for Giardia aldolase inhibitors: GAPDH coupling enzyme; shares compounds with Giardia FBPA inh-1; Potency, µM (doses to about 57.5 µM), without a hit: top-dose activity change, negative = inhibition, actives largely listed as inhibitors; hit rate 6% among 1,500; GAPDH coupling enzyme counterscreen, biochemical, qHTS; further: nearly all actives have a fitted effect of over 55% in size
* hit, by the source's call; u = inconclusive; x = no result given; [ ] = dose if it differs, or a comment. Most compounds without a hit are left out; they make up all but 0.95% or so of the library. Unless noted, the call rests on the fitted dose curve; in most records, active means well fitted curve in the direction sought with a large enough effect; inconclusive means small, poorly fitted or top-dose-only effect, or another doubt; inactive means no such curve, though single readings can be large; an effect the other way counts as inactive or inconclusive. On the % scale 0 is the no-effect control and ±100 the full control effect; potency means the concentration at half of the fitted maximal effect.

SMILES | RE007 growth inh | TbPYK inhibitor | LmPK inh | Giardia FBPA inh-1 | Giardia growth | Mammal cell tox | Giardia FBPA inh-2 | Rabbit FBPA inh | GAPDH counter
O=C(CCSc1ccccc1)Nc1nnc(-c2cccs2)o1 | 0% | 2% | 4% | 16µM* | -13%[10.4 µM] | -14% | 3% | 5% | 6%
Cn1c(-c2ccc(F)cc2)cnc1NCc1ccc(F)cc1F | -3% | 3% | 2% | -25% | x | x | x | x | x
Cc1cccc(C(=O)Nc2nnc(C3=COCCO3)o2)c1 | 1% | 1% | -3% | 18µM* | u | -1% | -4% | -5% | 0%
Cc1cccnc1NC(=S)Nc1ccc(F)cc1F | -17% | -6% | -7% | 20µM* | u | 6% | -3% | 12% | -6%
CCc1oc(C(=O)OC)cc1CSC(=N)N | -12% | -3% | 5% | 18µM* | -17%[10.4 µM] | -9% | -1% | 6% | 10%
CC(=O)Nc1ccc(-c2sc(Nc3cccc4ccccc34)n[n+]2-c2ccccc2)cc1 | -4% | -5% | 1% | 16µM* | 32% | 6% | 7% | 3% | 13%
COc1ccc(C)cc1Nc1n[n+](-c2ccccc2)c(-c2ccc(NC(C)=O)cc2)s1 | 2% | -5% | -6% | 22µM* | u | 1% | 4% | -5% | 11%
Cc1cccc[n+]1CC(=O)/C=C1\N(C)c2ccccc2C1(C)C | -4% | -11% | 2% | -4% | x | x | x | x | x
COc1ccc(CNc2ncc(-c3ccccc3)n2C)cc1 | -15% | 14% | 6% | 18µM* | -18% | 25% | 1% | 1% | 9%
Cc1nn(CC(=O)NCc2ccc(N(C)C)cc2)c(=O)c2nn(-c3ccccc3)c(C)c12 | x | 1% | x | x | x | x | x | x | x
CC(Sc1ncc(S(=O)(=O)c2ccc(C(C)C)cc2)c(N)n1)C(=O)Nc1ccccc1 (stereo unspecified) | x | -4% | x | x | x | x | x | x | x
C=C(C(=O)OCC)C(=O)c1ccccc1 | x | x | x | 0% | x | x | x | x | x
CCc1ccc(Nc2n[n+](-c3ccccc3)c(-c3ccc(SC)cc3)s2)cc1 | 3% | -14% | -6% | -25% | x | x | x | x | x
O=C1CCC(=O)N1CC(=O)N1CCCc2ccccc21 | 14% | -10% | 3% | -6% | x | x | x | x | x
CSc1ccc(-c2sc(Nc3cccc4ccccc34)n[n+]2-c2ccccc2)cc1 | -9% | -21% | -1% | 25µM* | 14% | -21% | -20% | -20% | -24%
CN1/C(=C\C(=O)CSc2cccc[n+]2[O-])C(C)(C)c2ccccc21 | 8% | 1% | 3% | 11µM* | -21% | 24% | -3% | 7% | 2%
COc1ccc(-c2noc(N3CCC(C(=O)Nc4cccc(C)c4C)CC3)n2)cc1 | x | 3% | x | x | x | x | x | x | x
CSc1ccc(-c2sc(Nc3ccccc3)n[n+]2-c2ccccc2)cc1 | -5% | -10% | -14% | 25µM* | -28% | -24% | -1% | 9% | 2%
COc1ccc(OC)c(CNc2ncc(-c3cccc([N+](=O)[O-])c3)n2C)c1 | -2% | 19% | -3% | 28µM* | u | -3% | -6% | 1% | 4%
NNC(=O)c1cc(O)c(O)c(O)c1 | 13% | u | -1% | u | x | x | x | x | x
COc1ncc2nc(-c3ccc(F)cc3)c(=O)n(Cc3ccc(F)cc3)c2n1 | x | x | x | 0% | x | x | x | x | x
COc1ccc2c(c1)O[C@H](c1cccc(C(F)(F)F)c1)[C@@H](O)C2=O | x | x | x | -1%[12.9 µM] | x | x | x | x | x
O=C(CCSc1ccccc1)Nc1nnc(-c2ccccc2)o1 | 9% | 5% | 0% | 24% | x | x | x | x | x
O=C(O)c1cc(O)c(O)c(O)c1 | x | u | x | 3.5µM* | -29%[38.3 µM] | 40µM* | 14µM* | 20µM* | 25µM*
O=C(CN1CCOCC1)N1CCCc2ccccc21 | -17% | 20% | 5% | 13µM* | u | -2% | 0% | 8% | 0%
SMILES | RE007 growth inh | TbPYK inhibitor | LmPK inh | Giardia FBPA inh-1 | Giardia growth | Mammal cell tox | Giardia FBPA inh-2 | Rabbit FBPA inh | GAPDH counter
CC[C@@H](C)[C@@H](O)[C@H](C)C(=O)[C@H](C)/C=C(\C)C[C@H](C)[C@@H]1OC(=O)[C@H]1CC | x | x | x | 6% | x | x | x | x | x
COc1ccc(C2CC(c3ccccc3)Oc3c(C)ccc(C)c32)cc1 (stereo unspecified) | x | x | x | 5% | x | x | x | x | x
Cc1[nH]n(-c2ccccc2)c(=S)c1C=Nc1ccc([N+](=O)[O-])cc1 | 39% | 2.8µM* | -26% | 4.5µM* | -1%[38.3 µM] | -8% | -23% | 35µM* | u
Cc1[nH]n(-c2ccccc2)c(=O)c1C=Nc1ccc(S(=O)(=O)N=C(N)N)cc1 | -3% | 2% | 6% | -5% | x | x | x | x | x
CN(C)S(=O)(=O)c1ccc(C(=O)Nc2nnc(-c3cccs3)o2)cc1 | -7% | 3% | 3% | 18µM* | 14µM* | -16% | -6% | -6% | -12%
CN(C)c1ccc(C(=O)Nc2nnc(C3=COCCO3)o2)cc1 | -15% | 5% | 1%[11.5 µM] | 18µM* | u | 9% | -10% | -1% | 0%
CN(c1ccccc1)S(=O)(=O)c1ccc(C(=O)Nc2nnc(C3=COCCO3)o2)cc1 | 14% | 1% | 12% | 11µM* | u | 22% | 3% | 15% | -9%
Clc1cccc2c1CN(C1=NCCN1)C2 | x | x | x | 0% | x | x | x | x | x
Cc1cccc(OCCSc2nc(N)cc(N)n2)c1 | -2% | -6% | 3% | 16µM* | 17% | 17% | -1% | -3% | 19%
Cn1c(-c2ccc(F)cc2)cnc1NCc1ccccc1F | -9% | 6% | -8% | 28µM* | -9%[10.4 µM] | 2% | 1% | 3% | 11%
Cc1cccc(OCCOCCSc2ncccn2)c1 | -1% | -7% | 6% | -4% | x | x | x | x | x
C=CCC(O)c1ccccc1 (stereo unspecified) | x | x | x | 5% | x | x | x | x | x
O=C(Nc1cccc(F)c1)N1CC[C@@]2(CCCN(C(=O)c3cccc(F)c3)C2)C1 | x | 2% | x | 0% | x | x | x | x | x
O=C(Nc1nnc(C2=COCCO2)o1)c1cccc(F)c1 | -10% | 0% | 1% | x | x | x | x | x | x
O=C(N/N=C/c1cccnc1)c1cc(O)c(O)c(O)c1 | 0% | 3% | -7% | 10µM* | u | 6% | -25% | -20% | -8%
O=S1(=O)c2cccc3cccc(c23)N1CCCN1CCN(c2ccc(F)cc2)CC1 | x | 4% | x | -5% | x | x | x | x | x
Cc1[nH]c2ccccc2c1/C=N/Nc1nncn1N | 1% | -5% | -1% | 13µM* | -12% | -19% | u | u | -27%
CC(O)C1CCC2C3CCC4CC(O)CCC4(C)C3CCC12C (stereo unspecified) | x | -4% | x | x | x | x | x | x | x

Compound activity as filed in PubChem BioAssay.
